Compound activity (PubChem)
TrxR1 substrate – substrates of rat thioredoxin reductase 1 | O89049 | purified TrxR1 substrate turnover, NADPH consumption readout | Potency, µM (top dose mostly 114 µM), inactives show at the highest dose activity change, negative = substrate turnover | actives 0.01% (n = 390,000) | AID 588456; note: potency is the fitted concentration of half-maximal effect; nearly all actives have a fitted effect of over 50% in size
Target sequence (O89049 whole entry, looked up): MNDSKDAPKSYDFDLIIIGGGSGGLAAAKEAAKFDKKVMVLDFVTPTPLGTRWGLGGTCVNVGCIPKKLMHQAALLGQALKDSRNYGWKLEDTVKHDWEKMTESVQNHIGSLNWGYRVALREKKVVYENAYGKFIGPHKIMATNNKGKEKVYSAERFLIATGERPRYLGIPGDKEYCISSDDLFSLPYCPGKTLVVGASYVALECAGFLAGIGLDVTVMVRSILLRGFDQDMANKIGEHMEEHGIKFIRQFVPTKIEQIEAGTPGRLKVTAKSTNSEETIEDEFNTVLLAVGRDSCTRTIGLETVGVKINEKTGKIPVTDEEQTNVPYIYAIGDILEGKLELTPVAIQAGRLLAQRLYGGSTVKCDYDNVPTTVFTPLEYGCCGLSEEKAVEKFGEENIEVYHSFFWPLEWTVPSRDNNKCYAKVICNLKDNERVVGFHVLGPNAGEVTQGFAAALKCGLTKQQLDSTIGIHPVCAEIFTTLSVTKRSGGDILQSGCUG
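Rat TrxR1, dispensed at 90 nM, was prereduced with 400 uM NADPH (final) for 5 min at ~22 deg C, then incubated with compound 15 min before 400 uM selenite. A first-read NADPH fluorescence drop versus no-compound background flagged substrates.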
rTrxR1 inhibitor – rat TrxR1 inhibition; O89049; recombinant rTrxR1, NADPH fluorescence consumption, selenite substrate; Potency, µM (highest dose often 114 µM), inactives show at the top dose activity change, negative = inhibition, hits mostly inhibitors; actives 1% (n = 390,000); note: potency is the fitted concentration of half-maximal effect; nearly all actives have a fitted effect of over 65% in size
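Rat TrxR1 (90 nM in the dispensed reagent) was pre-reduced with 400 uM NADPH for 5 min at room temperature, then incubated with compound for 15 min. After 400 uM selenite was added, NADPH fluorescence (Ex 340/Em 450 nm) was followed for 8 min.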
GLS inh – glutaminase GLS (human) inhibition; Potency, µM (top dose mostly 45.5 µM), for the others: top-dose activity change, negative = inhibition, most hits filed as inhibitors; AID 624170; GLS enzymatic activity, qHTS titration; actives 0.21% (n = 410,000); note: potency is the fitted concentration of half-maximal effect
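hKGA in 45 mM KH2PO4 pH 8.2, 0.02% Tween-20 with pin-transferred compounds; 1 mM L-glutamine (stock) plus glutamate oxidase/HRP/Amplex Red coupling added. Fluorescence read initially and after 30 min at RT.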
mIDH1 inhibitor – human IDH1 R132H inhibition | IDH1-R132H enzyme, NADPH consumption, diaphorase/resazurin fluorescence | Potency, µM (titrated, usually from 76.6 µM), inactives show at the highest dose activity change, negative = inhibition, most hits filed as inhibitors | actives 0.093% (n = 390,000) | AID 602179; note: potency is the fitted concentration of half-maximal effect; nearly all actives have a fitted effect of over 65% in size
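IDH1-R132H (0.5 ug/mL dispensed) in pH 7.5 Tris buffer was preincubated 30 min with compound, then given a substrate mix of 0.016 mM NADPH and 2 mM alpha-KG for 80 min at room temperature; remaining NADPH was read by diaphorase/resazurin fluorescence.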
LDHA inh – LDHA (human) enzyme inhibition | purified LDHA, NADH/diaphorase-resazurin fluorescence; hits give low values | activity change, % (values are at about 110 or 230 µM) | actives 0.15% (n = 480,000); in the data active = activity change below about -30%; inconclusive = mostly about -25% to -30%;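 note: plate controls were DMSO wells for no effect and wells without enzyme for full effect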
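Resorufin fluorescence (ex540/em590), read at 0 and 20 min after diaphorase/resazurin addition, reports the NADH left after a 5 min room-temperature reaction of 2 nM human LDH5 with 0.06 mM NADH and 0.2 mM pyruvate.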
PKM2 act – increases activity of human pyruvate kinase M2 | actives 0.34% (n = 260,000) | AID 1631 | purified PKM2, Kinase-Glo ATP luminescence, activation; response scale: 0% is enzyme alone, no compound | Potency, µM (highest dose often 57.5 µM), inactives show top-dose activation, most hits filed as activators; note: potency is the fitted concentration of half-maximal effect; nearly all actives have a fitted effect of over 55% in size
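Kinase-Glo luminescence reports ATP generated from ADP (0.1 mM) and PEP (0.5 mM) by purified hPK-M2 after 1 h at room temperature, pH 7.2 imidazole buffer; intermediate enzyme activity allows detecting inhibitors and activators.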
* = called active by the depositor; u = inconclusive; x = no result shown; [ ] = another dose, or the depositor's remark. Compounds with a hit are over-represented: about 1.4% of the library has one in this group of screens. Unless noted, calls come from the whole dose curve; as a rule, active = well fitted curve in the direction sought with a large enough effect; inconclusive = small, poorly fitted or top-dose-only effect, or another doubt; inactive = no such curve, though single readings can be large; an effect the other way counts as inactive or inconclusive. Unless noted, % is set by controls: 0 for no effect and ±100 for the full control effect.

SMILES | TrxR1 substrate | rTrxR1 inhibitor | GLS inh | mIDH1 inhibitor | LDHA inh | PKM2 act
Cc1ccc(CS(=O)(=O)c2ncc(Cl)c(C(=O)Nc3nnc(C(C)C)s3)n2)cc1 | 4% | 32µM* | 6% | 4% | 7 | -2%[0.46 µM]
CN(C)S(=O)(=O)N(C)CC1COc2ccccc2O1 (stereo not given) | x | x | x | x | 4 | x
CC(=O)NNC(=S)NC(=O)c1cccc([N+](=O)[O-])c1 | 5% | 50µM* | 17% | 7% | 1 | -17%
CC(C)CC(=O)/C=C/n1c(=S)oc2ccccc21 | -12% | 6.3µM* | -8% | 6% | -2 | 5%
Cc1cccc(OCC(=O)NN2C(=O)C3C4C=CC(O4)C3C2=O)c1 (stereo not given) | 3%[57.1 µM] | 7%[57.1 µM] | -1% | 2% | -6 | 4%
O=C(NCc1ccco1)/C(=C/c1ccco1)NC(=O)c1ccc(Br)o1 | -7% | 50µM* | 7% | 2% | 2 | 1%
O=C(COC(=O)/C=C/c1ccco1)Nc1cc(S(=O)(=O)N2CCOCC2)ccc1Cl | -7% | 35µM* | -15% | 0% | -3 | x
NC1CCCN(Cc2cccs2)C1 (stereo not given) | x | x | x | x | 6 | x
COc1ccccc1NC(=O)CN(c1ccc([N+](=O)[O-])cc1)S(=O)(=O)c1ccccc1 | 3%[57.1 µM] | -3%[57.1 µM] | 0% | 0% | 0 | 10µM*
COc1ccc(-c2coc3cc(OCC(=O)NC(C)c4ccccc4)ccc3c2=O)cc1OC (stereo not given) | x | x | x | x | 4 | x
COc1ccc(CCNC(=O)CSc2ccc(-c3ccco3)nn2)cc1OC | 0% | u | -2% | -6% | -1 | 18%
COc1ccc(OC)c(-n2c3c(cc(-c4nc(-c5ccc(Cl)cc5)cs4)c2=O)C(=O)CC(C)(C)C3)c1 | 13% | 28% | 2% | 1.3µM* | 2 | x
CCc1nc2sc3c(NC4CCCCC4)ncnc3c2c2c1COC(C)(C)C2 | x | x | x | x | -14 | x
Nc1cccc2c1C(=O)N(C(=O)/C=C/c1cccc(F)c1)C2=O | 2% | 28µM* | -21% | -2% | -2 | 12%
Cc1cc(=O)oc2c(CN3CCCC3)c(O)ccc12 | 836% | 18µM* | 24% | -3% | 1 | x
CCOC(=O)C1=C(Cc2ccc(Cl)cc2)C(=O)c2ccccc2C1=O | 6% | 10µM* | 13% | 24% | 32 | 1%
Cn1c(=O)n(C)c2cc(NC(=O)c3ccccc3[N+](=O)[O-])c(Br)cc21 | -1% | 16% | -1% | -5% | -2 | 7.9µM*
O=C(NCc1ccco1)C(c1ccncc1)N(C(=O)Cc1cccs1)c1ccccc1 (stereo not given) | -8% | -19% | 0% | -9% | 2 | -6%
CCc1ccc(NC(=O)CS(=O)CC(=O)Nc2ccc(-n3cnnn3)c(C)c2)cc1 (stereo not given) | -1% | 13% | 8% | -10% | -32* | -2%
O=C(CN(C1CCCCC1)S(=O)(=O)c1ccc(Br)cc1)N1CCCCCC1 | x | x | x | x | -7 | x
CCC1=NN2C(=N)/C(=C\c3ccc(OCc4cc(=O)n5nc(CC)sc5n4)c(OC)c3)C(=O)N=C2S1 | -11% | -10% | 11µM* | -5% | -2 | 5%
CC(C)c1ccccc1OCC(=O)NC1CCc2ccccc21 (stereo not given) | x | x | x | x | 5 | x
C/C=C\C=C/C(=O)Nc1cccc(C2=NOC3(C2)C[C@H](C(N)=O)N(C(=O)Cc2ccc([N+](=O)[O-])cc2)C3)c1 (stereo not given in full) | 8%[57.1 µM] | 7.9µM* | -10% | -10% | 3 | u
O=C(NCc1ccccc1)c1ccc(CSc2nc3cccnc3n2Cc2ccccc2F)cc1 | 2% | 19% | 11% | -17% | -33* | x
O=C(CCNS(=O)(=O)c1cccc(Cl)c1)OCC(=O)N1CCN(C(=O)c2ccco2)CC1 | 11% | 50µM* | 12% | -4% | -5 | x
Cn1c(=S)oc2ccccc21 | 4% | 27%[57.1 µM] | -2% | 11% | -3 | 6%
O=C(NC1=C(Nc2ccc(Cl)cc2)C(=O)c2ccccc2C1=O)c1ccccc1 | -6% | u | 5% | 8% | 28 | 14%
